Hits are enriched below; roughly 2.4% of the tested compounds scored in any of these assays.
ANO1 block – blocks the mouse calcium-activated chloride channel TMEM16A. normalized B-score (activity score, 25-100; higher = stronger inhibition) at 10 µM. Q8BHY3. AID 588511. HEK293 TMEM16A/YFP iodide influx fluorescence, ionomycin. 1.2% of 310,000 active;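 active means ratio plate-corrected score three or more library SD toward inhibition, starting fluorescence score within five deviations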;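 further: score derived from kinetic fluorescence span divided by baseline fluorescence per well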
ANO1 activ – activators or potentiators of mouse TMEM16A chloride channel. HEK293 TMEM16A/YFP-H148Q/I152L, iodide quench fluorescence; active compounds read low. B-score at 10 µM. 0.3% of 340,000 active;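 active means fluorescence-ratio B-score plate-corrected deviation score at least 3 library SD below zero, with starting fluorescence score within 5 deviations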;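 further: channel opened by trigger with iodide after compound preincubation; score built on the fluorescence ratio of max minus min over baseline; more negative score means more quench and so TMEM16A activation or potentiation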
CHT block – human CHT choline transport inhibition; Q9GZV3; CHT-expressing cells, membrane potential dye, choline response; active compounds read low; B-score at 10 µM; 0.86% of 310,000 active; AID 488975;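 active means B-score over 3 SD under the library average, and starting fluorescence ratio not unusually high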;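 further: choline stimulus applied at its EC90 after an EC20 pre-addition; B-score computed on integrated fluorescence ratio after choline addition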
CHT allo act – allosterically activates the human high affinity choline transporter. 0.49% of 310,000 active. Q9GZV3. CHT-expressing cells, membrane potential dye, choline EC20; active compounds read high; LV-AA mutant CHT in HEK293 cells. B-score at 10 µM. AID 488977;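 active means initial fluorescence not abnormally high and integrated response B-score, plate-corrected, over 3 SD above library mean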
TMEM16A reconf – TMEM16A (mouse) chloride channel inhibition, re-confirmation. shares compounds with ANO1 block. AID 652189. 39% of 2,300 active. HEK293 TMEM16A/YFP-H148Q, iodide quench fluorescence; ionomycin added to raise cell calcium. inhibition, % at 10 µM;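 active means mean duplicate percent inhibition, scaled so buffer wells are 0 and the reference blocker 100, over three buffer SD above buffer mean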
TMEM16A Ca cntr – calcium mobilization counter-screen hit for TMEM16A inhibitor series | 2% of 2,300 active | TMEM16A/YFP HEK293, Fluo4 calcium mobilization | AID 652231 | shares compounds with ANO1 block | calcium response (% of ionomycin), % at 10 µM;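 active means duplicate-averaged calcium signal over 20% of the ionomycin maximum, relative to buffer baseline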;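 further: each well's signal is peak minus trough fluorescence divided by its pre-addition baseline; 0% = buffer wells and 100% = ionomycin wells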
Parental YFP cnt – acts in parental YFP-HEK293 cells lacking TMEM16A, counter-screen. shares compounds with ANO1 block. iodide YFP quench, ionomycin. YFP ratio F(max-min)/F0 at 10 µM. 2,300 tested, under 10 active. AID 652233;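 active means yellow fluorescent protein signal ratio exceeding the buffer control mean by over 5 SD of those controls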;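 further: ratio is mean of duplicate wells from kinetic YFP trace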
ClC-1 rat inh – blocks the rat ClC-1 voltage-dependent chloride channel | shares compounds with ANO1 block | CHO ClC-1-YFP, iodide influx fluorescence quench; iodide control reads 0, buffer control 100 | ratio percent, % at 10 µM | 2,300 tested, under 10 active;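 active means duplicate-mean ratio percent above the mean of iodide-only control wells, which defines zero, plus 5 of their SD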;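 further: higher percent means stronger block of ClC-1 iodide influx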
Target sequence (P35524 whole entry, looked up): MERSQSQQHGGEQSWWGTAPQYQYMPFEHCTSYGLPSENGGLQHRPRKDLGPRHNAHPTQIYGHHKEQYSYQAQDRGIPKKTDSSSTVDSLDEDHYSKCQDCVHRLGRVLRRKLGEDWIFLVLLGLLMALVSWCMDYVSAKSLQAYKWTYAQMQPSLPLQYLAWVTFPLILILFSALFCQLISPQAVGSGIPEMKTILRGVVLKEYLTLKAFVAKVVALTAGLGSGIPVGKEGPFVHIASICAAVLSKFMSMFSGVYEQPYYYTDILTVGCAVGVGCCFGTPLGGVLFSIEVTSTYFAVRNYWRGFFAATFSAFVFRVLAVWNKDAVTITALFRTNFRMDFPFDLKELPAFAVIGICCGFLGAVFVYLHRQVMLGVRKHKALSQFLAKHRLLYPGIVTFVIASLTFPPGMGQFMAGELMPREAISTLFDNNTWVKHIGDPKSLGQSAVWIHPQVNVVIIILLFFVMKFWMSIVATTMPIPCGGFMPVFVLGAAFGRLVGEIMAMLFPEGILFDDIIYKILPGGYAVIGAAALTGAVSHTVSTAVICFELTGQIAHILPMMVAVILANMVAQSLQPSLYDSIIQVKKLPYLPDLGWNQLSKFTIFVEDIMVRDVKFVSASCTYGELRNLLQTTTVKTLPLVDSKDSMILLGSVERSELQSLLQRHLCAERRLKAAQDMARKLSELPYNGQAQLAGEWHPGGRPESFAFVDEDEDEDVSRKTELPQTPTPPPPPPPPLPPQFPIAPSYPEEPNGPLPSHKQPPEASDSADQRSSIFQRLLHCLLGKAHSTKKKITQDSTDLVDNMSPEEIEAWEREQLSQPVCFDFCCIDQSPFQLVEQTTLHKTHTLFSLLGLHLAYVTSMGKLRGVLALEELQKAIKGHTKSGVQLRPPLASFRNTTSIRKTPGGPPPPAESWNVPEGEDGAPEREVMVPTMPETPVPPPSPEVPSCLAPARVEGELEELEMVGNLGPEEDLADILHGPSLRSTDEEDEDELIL
* hit, by the source's call; i = inactive; nt = no result given.

SMILES	ANO1 block	ANO1 activ	CHT block	CHT allo act	TMEM16A reconf	TMEM16A Ca cntr	Parental YFP cnt	ClC-1 rat inh
COc1ccc(Cl)cc1NC(=O)CN(C)C1CCCCC1	i	i	i	i	i	i	-1	-10
CN(Cc1ccco1)C(=O)c1cc2c(s1)-c1ccc(Cl)cc1S(=O)(=O)C2	i	i	i	i	nt	nt	nt	nt
Nc1nn(S(=O)(=O)c2cccc3nsnc23)cc1-c1ccc(Br)cc1	25*	i	i	i	i	i	-1	2
Cc1c(Cl)c(C(=O)NC2C3CC4CC(C3)CC2C4)nn1C (stereo unspecified)	100*	i	i	i	i	i	-0.96	-1
COc1cc(C(=O)COC(=O)c2ccncc2)cc(OC)c1OC	nt	i	nt	nt	nt	nt	nt	nt
COc1ccc(-c2nc3cnccn3c2NCc2ccccc2)cc1SC1CCCCC1	25*	i	i	i	i	i	-1.3	-4
CCCN(CCC)CCNC(=O)c1cc2c(-c3ccc(Cl)cc3)nn(C)c2s1	i	i	i	i	nt	nt	nt	nt
COc1ccc(C(=O)O)cc1NC(=S)NC(=O)/C=C/c1ccc(C(C)C)cc1	i	i	i	i	nt	nt	nt	nt
CC1(C)Cc2ccccc2-c2nnc(SCc3ccccc3)n21	i	i	i	i	nt	nt	nt	nt
Cc1cccnc1NC(=O)C(c1ccccc1)c1ccccc1	i	i	i	i	nt	nt	nt	nt
O=C1CC(N2CCN(c3nc4ccccc4s3)CC2)C(=O)N1Cc1cccs1 (stereo unspecified)	100*	i	i	i	30%*	i	-0.81	-4
COc1ccc(CNC(=O)c2ccc(N3CCCC3=O)cc2)cc1	100*	i	i	i	i	i	-1.2	2
COc1ccc(S(=O)(=O)Nc2cccc3c2O[C@H](CN(C)C(=O)Nc2c(C)noc2C)[C@@H](C)CN([C@H](C)CO)C3=O)cc1	nt	i	nt	nt	nt	nt	nt	nt
NC(=O)[C@@H]1[C@@H]2C(=O)N(c3ccc(F)cc3)C(=O)[C@@H]2[C@H]2C=Cc3ccccc3N21	i	i	i	i	20%*	i	-1	-5
COc1cc(CNc2ccccc2)c([N+](=O)[O-])cc1OC	i	i	i	i	nt	nt	nt	nt
CCCCC1CC(C)(C(=O)CSc2nc3ccccc3s2)OC1=O (stereo unspecified)	100*	i	i	i	30%*	i	-1	-2
CCN(CC)CCC(c1ccc(OC)cc1)c1c(O)cc(OC)cc1OC (stereo unspecified)	i	i	i	i	nt	nt	nt	nt
N#C/C(=C\c1ccc(Sc2nc3ccccc3[nH]2)o1)c1ccccc1	100*	i	i	i	22%*	i	-0.93	-20
CC(=O)c1ccc(NC(=O)N2CCN(c3ccc(C)cc3)C(C)C2)cc1 (stereo unspecified)	25*	i	i	i	i	i	-0.88	-4
CC1(C)CC2CC(C)(CN2S(=O)(=O)c2ccc(C(=O)Nc3cccc(S(=O)(=O)N4CCOCC4)c3)cc2)C1 (stereo unspecified)	i	i	i	i	nt	nt	nt	nt
Cn1nc(CC(=O)Nc2ccc(N3CCN(C(=O)OC(C)(C)C)CC3)cc2)c2ccccc2c1=O	25*	i	i	i	i	i	-1.1	-12
COc1cccc(NC2=C(NCCO)C(=O)c3ccccc3C2=O)c1	i	i	i	i	nt	nt	nt	nt
O=[N+]([O-])c1ccc(-c2nnc(-c3ccccc3)c(N3CCOCC3)n2)cc1	i	i	i	i	i	i	-1.2	-14
CCCCC(=O)/C=C/n1c(=S)oc2ccccc21	i	i	i	i	nt	nt	nt	nt
CCC1CCCCN1C(=S)Nc1ccc(OC(F)F)cc1 (stereo unspecified)	i	i	i	i	nt	nt	nt	nt
O=c1oc2ccccc2c2c1ncn2CCN1CCOCC1	i	i	i	i	nt	nt	nt	nt
